# Laboratory results as given in PubChem BioAssay AID1706 (The Scripps Research Institute Molecular Screening Center, 2009).
# The campaign covered roughly 290,000 compounds. About 400 (0.14%) were called active. This excerpt belongs to a sample that is enriched for actives. Unmarked numbers belong to inactive results. No stated cut-off is given here; in the data, active means inhibition above about 12%; inactive means the rest.
# Biological target: Replicase polyprotein 1ab (Severe acute respiratory syndrome coronavirus) (UniProt P0C6X7)
# Assay: blockers of SARS 3CLpro peptide cleavage – biochemical, quenched FRET, primary screen (AID 1706)
# Conditions: recombinant SARS-CoV 3CLpro, at 6 µM, stronger effect = higher value
row,SMILES,inhibition
1,CCc1ccc(N(C(=O)c2csnn2)C(C(=O)NC2CCCCC2)c2ccncc2)cc1 (stereo not drawn),0.17%
2,CC(C)(C)C(=O)NC1CC2CCCC(C1)N2C(=O)Nc1ccccc1F (stereo not drawn),-4.3%
3,O=C(CCc1nnc2ccc(NCc3ccccc3Cl)nn12)NCC1CCN(C2CCCC2)C1 (stereo not drawn),2.8%
4,CC(C)c1ccc(C2C(C(=O)c3ccco3)=C(O)C(=O)N2CC2CCCO2)cc1 (stereo not drawn),-0.41%
5,CN1CCN(CC(=O)Nc2cccc([N+](=O)[O-])c2)CC1,15.7% (active)
6,COc1ccc(CN(C)C(=O)CC(c2ccccc2)c2ccccc2)cc1,4.64%
7,Cc1ccc(C)c(NC(=O)c2cc(-c3cc(C)cc(C)c3O)n[nH]2)c1,5.71%
8,COc1ccccc1C(=O)NCc1nnc(SC(C)C(=O)Nc2nccs2)n1C (stereo not drawn),1.41%
9,Clc1ccc(Cc2nn3c(-c4ccncc4)nnc3s2)cc1,2.77%
10,COC(=O)c1cc(NC(=O)Cc2ccccc2[N+](=O)[O-])ccc1Cl,13.9% (active)
11,O=C(NCCc1ccc(Cl)cc1)c1cccc(N2CCCC2=O)c1,3.05%
12,COc1cc(NS(=O)(=O)c2ccc(NC(=S)NC(=O)c3ccc(Br)cc3)cc2)ncn1,-2.77%
13,COc1ccc(N(Cc2ccc(N(C)C)cc2)C(=O)c2ccc(S(C)(=O)=O)cc2)cc1,0.16%
14,COC(=O)COc1cccc2c(=O)n(CC(=O)NCc3ccccc3)ccc12,12.8% (active)
15,COc1cc2c(cc1OC)CN(C(=O)c1cc(=O)c3ccccc3o1)CC2,-3.13%
16,O=Cc1cn(Cc2ccccc2)nc1-c1cccnc1,39.5% (active)
17,CCN(CC)S(=O)(=O)c1ccc(Cl)c(C(=O)NCCN2CCOCC2)c1,-0.28%
18,CCC(C)(C)NC(=O)CN(C(=O)CCC(=O)Nc1nccs1)c1ccc2c(c1)OCO2,-3.34%
19,Cc1nn2c(=O)cc(COC(=O)c3ccc(NC(=O)C(C)(C)C)cc3)nc2s1,-0.62%
20,Cc1cccc(C(=O)Nc2nnc(Cc3c[nH]c4ccccc34)s2)c1,13.4% (active)
21,O=C(COC(=O)c1cc(=O)[nH]c2ccccc12)Nc1nc(-c2cccc(Br)c2)cs1,2.23%
22,CCN1CCN(C(=O)Cn2nc(C)n3c(cc4c(OC)cccc43)c2=O)CC1,-4.38%

row,SMILES,inhibition
1,Cc1ccc(C(=O)NCCN2CCOCC2)cc1C,13.4% (active)
2,CC(=O)N1CCSc2ccc(S(=O)(=O)N3CCC(C)CC3)cc21,0.66%
3,Cc1cccc2c1N(CCOc1ccccc1)C(=O)C2=O,17.8% (active)
4,COc1ccccc1N1CCN(C(=O)c2cc(=O)c3cc(C)ccc3o2)CC1,-1.99%
5,CCc1ccc(-n2c(SCc3cc(=O)n4cc(Br)ccc4n3)nc3[nH]ncc3c2=O)cc1,0.2%
6,CCc1nnc(NC(=O)[C@@H](NC(=O)c2cccc(C)c2)C(C)C)s1,4.69%
7,CCCc1nnc(NC(=O)CCC(=O)NC2CC2)s1,-2.59%
8,Cc1nn(C)c(C)c1C(C)NC(=O)c1ccc(OC2CCN(Cc3ccccn3)CC2)cc1 (stereo not drawn),3.56%
9,Cc1ccc(C(CNC(=O)Nc2ccccc2)N2CCN(C)CC2)cc1 (stereo not drawn),-5.22%
10,CC12CCC(C(=O)N(NC(=O)c3ccccc3O)C1=O)C2(C)C (stereo not drawn),5.94%
11,Nc1ncc(CN2CCCC(C(=O)Nc3ccc(-c4ccco4)cc3)C2)cn1 (stereo not drawn),-4.02%
12,CC(C)(C)c1ccccc1NC(=O)CN1C(=O)NC2(CCCC2)C1=O,0.18%
13,O=C(NCCc1ccccc1Cl)C1CCC(=O)N(CCCc2ccccc2)C1 (stereo not drawn),0%
14,Cc1cccc2c1N(CC(=O)OC(C)C)C(=O)C2=O,4.13%
15,Cc1ccc(-c2nc(-c3cccnc3)sc2CC(=O)Nc2ccc(C)c(Cl)c2)cc1,-0.63%
16,CCc1nonc1NC(=O)c1oc2ccc(Cl)cc2c1C,-1.85%
17,CCNS(=O)(=O)c1ccc(CCC(=O)N2CCN(c3cc(Cl)ccc3C)CC2)cc1,0.81%
18,CN(C)S(=O)(=O)c1cccc(C(=O)OCC(=O)N2CCCC2=O)c1,0.39%
19,COc1ccc(N2CCN(C(=O)CNC(=O)c3ccc(Br)o3)CC2)cc1,-5.34%
20,Cc1cccc(N2C(=O)N3[C@H](c4ccc(F)cc4)[C@@H]4C(=O)N(C5CCCCC5)C(=O)[C@@H]4[C@]3(Cc3ccccc3)C2=O)c1,9.1%
21,CCOc1ccc(-c2n[nH]c(C)c2-c2ccccn2)c(O)c1,3.95%
22,O=C(Nc1ccc(Cl)c(Cl)c1)c1ccccc1NC(=O)C1CC=CCC1C(=O)O (stereo not drawn),4.04%

row,SMILES,inhibition
1,COc1ccc(C(=O)NCCCN2CCOCC2)cc1Br,0.44%
2,Cn1c(=O)c(=O)n(C)c2cc(S(=O)(=O)CCC(=O)N3CCCCC3)ccc21,-7.51%
3,O=C(COC(=O)CCCNC(=O)c1ccc(Cl)cc1)Nc1cc(Cl)ccc1Cl,-4.18%
4,CSc1ncccc1C(=O)NCc1ccccc1Cl,0.88%
5,C=C(C)COc1ccc(-c2n[nH]c(C)c2-c2ccccc2)c(O)c1,14.1% (active)
6,C[C@@]12C(=O)N(c3cccc(Br)c3)C(=O)N1[C@H](c1ccc(Cl)cc1)[C@@H]1C(=O)N(C3CCCCC3)C(=O)[C@@H]12,32.5% (active)
7,CC(=O)c1ccc(S(=O)(=O)N2CCC(Oc3ccc(-n4cnnn4)cc3)CC2)cc1,-1.99%
8,CN1CCN(C(=O)c2ccc(NS(=O)(=O)c3ccccc3)cc2)CC1,-0.96%
9,COc1ccc(NC(=O)CSc2nncc(=O)n2N)cc1OC,-1.55%
10,Cc1cc(C)nc(NS(=O)(=O)c2ccc(N/C=C\C(=O)c3cccs3)cc2)n1,6.43%
11,COc1ccc(NC(=O)C2C3C=CC(C3)C2C(=O)NCc2ccccn2)c(OC)c1 (stereo not drawn),0.98%
12,O=c1cc(-c2ccccc2)nc(N2CCCCC2)[nH]1,3.63%
13,O=C(O)/C=C/c1cn(Cc2ccccc2)nc1-c1cccs1,3.03%
14,Cc1cccc([C@@H]2[C@@H]3C(=O)N(Cc4ccccc4)C(=O)[C@@H]3[C@]3(C)C(=O)N(c4ccc(Br)cc4)C(=O)N23)c1,-2.23%
15,O=C1CCC(=O)N(c2ccccc2)N1,2.8%
16,Cc1cc(C(=O)CCl)c(C)n1CC1COc2ccccc2O1 (stereo not drawn),6.71%
17,O=S(=O)(Nc1ccccc1)c1ccc(NS(=O)(=O)c2cccs2)cc1,2.66%
18,COc1ccc(Cc2nc3ccc(C(=O)N4CCC(N(C)C)C4)cc3o2)cc1 (stereo not drawn),-1.77%
19,COc1ccc(CCNC(=O)/C(C#N)=C2\N=C(NC(=O)c3cccs3)c3ccccc32)cc1,1.64%
20,C=C(C)COc1ccc(-c2n[nH]c(C)c2-c2ccccc2OC)c(O)c1,11.1%
21,Cc1cccc(C(=O)Nc2nnc(S(=O)(=O)N3CCCCCC3)s2)c1,0.72%
22,CN(C)/N=C/c1cn(-c2ccccc2)nc1-c1cccnc1,9.07%

row,SMILES,inhibition
1,Cc1coc2c1c(C)cc1oc(=O)c(CC(=O)NCC(=O)N[C@H](C(=O)O)C(C)C)c(C)c12,2.83%
2,CC(C)Nc1ccc(-n2nc3ccccc3[n+]2[O-])cc1,-2.9%
3,O=C(O)c1ccccc1CSc1nc2ccccc2s1,9.25%
4,COc1ccc(NC(C(=O)Nc2cccc(C(C)=O)c2)c2ccccc2)cc1 (stereo not drawn),1.08%
5,CC(=O)c1cnc(Nc2nc(C)c3cc(C)ccc3n2)nc1C,2.54%
6,Cc1cc(CNCc2c(C(=O)N(C)Cc3ccccc3)nc3ccccn23)nn1C,-0.39%
7,CCOC(=O)c1cccc(NC(=O)C2CCN(c3ncnc4c3nc3n4CCCCC3)CC2)c1,6.86%
8,COc1cccc(-c2noc(C3CCCN(C(=O)c4ccc(F)cc4)C3)n2)c1 (stereo not drawn),2.89%
9,CC(c1cccnc1)N(CCN(C)C)C(=O)Nc1ccc(Cl)c(Cl)c1 (stereo not drawn),2.29%
10,O=C(c1cc(=O)c2ccccc2o1)N1CCN(c2ccccc2)CC1,13.7% (active)
11,Cc1ccc(S(=O)(=O)N[C@@H](Cc2ccccc2)C(=O)N2CCC(C(=O)N[C@H](C(=O)O)C(C)O)CC2)cc1 (stereo partly drawn),-4.09%
12,COc1cccc(CNS(=O)(=O)c2cc3c(cc2C)n(C)c(=O)c(=O)n3C)c1,3.5%
13,O=C1c2ccccc2C(=O)N1CCOc1ccc(F)cc1,-2.34%
14,O=C(C1CCC(C(=O)N2CCCC2)CC1)N1CCCC1 (stereo not drawn),-3.63%
15,Cc1cccc(NS(=O)(=O)c2ccc(-c3cnc(C4CC4)o3)cc2)c1,11.2%
16,CC(C)CCn1cnc2c1c(=O)n(CC(=O)NC(N)=O)c(=O)n2Cc1ccccc1,2.02%
17,O=C(NCCCN1CCOCC1)C1CCCN(S(=O)(=O)N2CCCCC2)C1 (stereo not drawn),0.26%
18,CCCCNC(=O)N(O)C1N(/N=C/c2ccccc2O)C(=S)SC1(C)C (stereo not drawn),4.34%
19,O=C(Cc1ccccc1F)NC1CCSc2ccccc21 (stereo not drawn),-4.7%
20,COc1ccc(C(CCN(Cc2ccc(OC)c(OC)c2)C(=O)CCl)c2ccccc2)cc1 (stereo not drawn),34.5% (active)
21,O=C(Nc1ccc(S(=O)(=O)N2CCCCC2)cc1)C1CC(=O)N(c2ccc(F)cc2)C1 (stereo not drawn),1.61%
22,CC(C)C[C@@H](CO)N1CCN(Cc2ccc(O)cc2)CCC1=O,-3.5%
